Out of some 16,000 compounds screened, about 5,700 (36%) were called active. Inconclusive results (about 24%) are left out. The list shows a part of the results. Unmarked numbers belong to inactive results. The call rests on the fitted dose curve; in most records, active means well fitted curve in the direction sought with a large enough effect; inconclusive means small, poorly fitted or top-dose-only effect, or effect the other way; inactive means no such curve, though single readings can be large or run the other way.
On the % scale 0 is the no-effect control and ±100 the full control effect.

Sequence of Cytochrome P450 1A2 (Homo sapiens) (P05177 whole entry, looked up): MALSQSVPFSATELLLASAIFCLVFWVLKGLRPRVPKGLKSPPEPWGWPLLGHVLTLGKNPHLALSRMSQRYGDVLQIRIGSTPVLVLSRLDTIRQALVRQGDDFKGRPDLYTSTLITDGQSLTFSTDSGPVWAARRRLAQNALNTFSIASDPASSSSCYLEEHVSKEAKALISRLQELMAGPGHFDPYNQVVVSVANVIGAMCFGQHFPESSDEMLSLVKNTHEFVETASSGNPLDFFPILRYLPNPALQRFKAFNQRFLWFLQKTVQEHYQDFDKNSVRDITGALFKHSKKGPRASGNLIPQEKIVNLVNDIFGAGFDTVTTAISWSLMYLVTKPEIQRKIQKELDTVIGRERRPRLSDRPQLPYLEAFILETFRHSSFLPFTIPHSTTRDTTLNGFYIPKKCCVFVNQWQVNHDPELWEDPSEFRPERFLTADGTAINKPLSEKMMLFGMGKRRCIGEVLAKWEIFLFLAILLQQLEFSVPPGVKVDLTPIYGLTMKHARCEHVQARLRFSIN

This assay addresses Cytochrome P450 1A2 (Homo sapiens) (UniProt P05177). Description: Cytochrome panel assay with activity outcomes. The following applies: recombinant CYP, pro-luciferin dealkylation, luminescence, p450-cyp1a2; series mostly up to 57.1 µM; activity, negative = inhibition: at the top concentration.
For the compound `CO[C@H]1COC(=O)[C@H](C)NC(=O)C/C=C\[C@@H](C)[C@@H](NS(=O)(=O)c2ccc(C)cc2)COC(=O)C/C=C\[C@@H]1C`, the activity, negative = inhibition is -0.0135% [at 11.4 µM].
Still for that read-out and setting: the figure for `CCOC(=O)CNC(=O)c1cccnc1` is -19.8%.
The same measure, in the same setting: the figure for `C=CCn1c(SCC(=O)Nc2ncc(Cc3ccc(Br)cc3)s2)nnc1-c1ccncc1` is -21.6%.
Same read-out and setting: the value for `CNC(=O)[C@@H]1O[C@@H](n2cnc3c(NCc4ccc(N)cc4)ncnc32)[C@@H](O)[C@H]1O` was 1.3%.
The AC50 is the concentration at which the activity in the assay is half-maximal. For `COc1ccccc1CNc1ccnc(-c2ccc(N(C)C)cc2)n1`, the AC50 was 0.794 µM (active).
For the compound `Cc1ccc(Nc2nc(Cl)nc(N(C)C#N)n2)cc1`, the AC50 is 3.55 µM (active).
Regarding `CC(=O)c1cc2c(cc1NC(=O)c1c(-c3ccccc3)noc1C)OCO2`, the concentration at half-maximal activity (AC50) was 2.24 µM (active).
On the same count and under the same terms, the value for `O=c1[nH][nH]c(C(F)(F)F)c1C=Nc1cccc(Cl)c1` was 12.6 µM (active).
With `Nc1cc(-c2ccncc2)c[nH]c1=O`, the concentration at half-maximal activity (AC50) was 15.8 µM (active).
Take `COc1ccccc1-c1ccc2ncnc(N3CCOCC3)c2c1`: the AC50 is 0.631 µM (active).
Regarding `COC(=O)C(CCSC)NC(=O)c1cccc([N+](=O)[O-])c1` (stereo unspecified), the “activity, negative = inhibition” value was -27.1%.
With `Cc1ccc(CNC(=O)CN2C(=O)COc3ccc(C)cc32)cc1`, the concentration at half-maximal activity (AC50) was 3.16 µM (active).
In the case of `CC(CCN)(CCN)[N+](=O)[O-]`, the activity, negative = inhibition is -10.4% [at 11.4 µM].
`C=C(CC1([C@@H](NP(=O)(c2ccccc2)c2ccccc2)[C@H]2C[C@@H]2CCN(C(=O)OCC)S(=O)(=O)c2ccc(C)cc2)CC1)c1ccccc1`: the “activity, negative = inhibition” value is -5.84%.
As to `c1ccn(-c2ccc(N3CCOCC3)cc2)c1`, the concentration at half-maximal activity (AC50) was 0.251 µM (active).
For the compound `Cc1ccc(OC(=O)c2cccc(C(=O)Oc3ccc(C)cc3)n2)cc1`, the “activity, negative = inhibition” value was 13.2%.
Same read-out and setting: the value for `CC(C)=CCC/C(C)=C/CO/N=C1/C[C@@H](O)[C@@H](O)[C@@H]2[C@@H]3C(=O)N(C4CCCCC4)C(=O)[C@H]3CC[C@@H]12` was -3% [at 11.4 µM].
In the case of `COC(=O)CCC(=O)Nc1cccc(C(=O)Nc2cccc(Cl)c2)c1`, the half-maximal activity concentration (AC50) was 4.47 µM (active).
With `O=C(/C=C/c1ccc2ccccc2c1)c1ccoc1`, the AC50 is 2.24 µM (active).
Still for that read-out and setting: the figure for `COc1ccccc1CNc1nc(-c2c(C)noc2C)nc2ccccc12` is 0.631 µM (active); for `Cc1cc(OCCn2cc(/C(N)=N/O)c3ccccc32)ccc1Cl` it is 2 µM (active).
For `CCc1ccc(N2C(=O)c3ccc4c5c(ccc(c35)C2=O)CC4)cc1`, the AC50 was 4.47 µM (active).
The same measure, in the same setting: the figure for `CN(C)c1ccc(-c2nccc(NCc3cccs3)n2)cc1` is 0.398 µM (active).
Turning to `O=C(O)[C@H]1CCCNC1`, the “activity, negative = inhibition” value is -5.56%.
On the same count and under the same terms, the figure for `O=C(NCc1ccc(F)cc1)C1CCN(S(=O)(=O)N2CCCCC2)CC1` is -2.81%; for `CC(C)(C)N1C(=O)[C@@H]2[C@H]3C(=CC[C@H]2C1=O)C(=O)[C@H]1O[C@H]1[C@H]3O` it is -0.944% [at 11.4 µM].
`Cc1ccc2c(c1)N(CCC(=O)NCc1ccc3c(c1)OCO3)C(=O)CO2`: the half-maximal activity concentration (AC50) was 15.8 µM (active).
For `COCc1nnc(NC(=O)CCN2C(=O)c3ccccc3C2=O)s1`, the “activity, negative = inhibition” value was -18%.
For the compound `Cc1nnc(-c2cnn(-c3ccccc3)c2N)n1Cc1ccccc1`, the concentration at half-maximal activity (AC50) was 14.1 µM (active).
On the same count and under the same terms, the value for `CCOC(=O)c1c(NC(=O)c2c(Br)cnn2C)c(C#N)nn1-c1ccccc1` was 0.631 µM (active).
On to `COC(=O)C1(Cc2ccccc2)C2c3cc(C(=O)N4CCCC4)n(Cc4ccc(OC(F)(F)F)cc4)c3CC2CN1C(=O)c1ccccc1` (stereo unspecified), for which the “activity, negative = inhibition” value was -14.3%.
Turning to `Nc1cc(=O)[nH]c(N)n1`, the “activity, negative = inhibition” value is -20.6%.
In the case of `CC1(CCC(=O)OC2CCCCC2)OCCO1`, the activity, negative = inhibition is -7.12% [at 11.4 µM].
On the same count and under the same terms, the value for `C=C(C)COc1ccc2c(c1)CCC1C2CC[C@]2(C)C(=O)/C(=N/O)CC12` (stereo partly specified) was -13.8% [at 11.4 µM].
With `Nc1nnnn1/N=C\c1ccc(Cl)c([N+](=O)[O-])c1`, the AC50 is 5.01 µM (active).
The same measure, in the same setting: the value for `Cc1noc(C)c1-c1ccc2ncnc(N3CCOCC3)c2c1` was 12.6 µM (active).
Consider `Cc1ccc(S(=O)(=O)NC(=O)Nc2ncn[nH]2)cc1`, for which the activity, negative = inhibition is -21.4% [at 2.29 µM].
Same read-out and setting: the figure for `Cc1ccccc1NC(=S)NN1CCN(C)CC1` is -4.46%; for `CC[N+](C)(C)c1cccc(O)c1` it is -2.3% [at 25.6 µM].
With `NC(=O)c1nnn(Cc2cc(Cl)c(C(=O)c3ccc(Cl)cc3)c(Cl)c2)c1N`, the “activity, negative = inhibition” value was -2.19% [at 2.29 µM].
Still for that read-out and setting: the value for `C/C(CCN1CCCCc2nc(C)c(C)cc21)=N\OC[C@@H](O)COCc1ccco1` was -9.9% [at 11.4 µM].
Take `Cc1ccccc1-c1ccc2ncnc(N3CCNCC3)c2c1`: the AC50 is 3.16 µM (active).
For the compound `COc1cc(N2CCOCC2)ncn1`, the “activity, negative = inhibition” value is -18.1%.
Take `CC(=O)NCCNc1ncncc1-c1ccccc1C(F)(F)F`: the “activity, negative = inhibition” value is -19.2%.
On to `CC(=O)c1cc2ccccc2oc1=O`, for which the half-maximal activity concentration (AC50) was 0.2 µM (active).
Take `CC(=O)c1cc(CC=C(C)C)c(O)cc1O`: the half-maximal activity concentration (AC50) was 3.55 µM (active).
In the case of `CC(=O)Nc1ccc(-c2nnc(SCC(=O)c3ccc4c(c3)Cc3ccccc3-4)n2C)cc1`, the concentration at half-maximal activity (AC50) is 11.2 µM (active).
Same read-out and setting: the value for `CCCC[C@@H]1C[C@H]1C(NC(=O)c1ccccc1)c1ccccc1` (stereo partly specified) was 2.51 µM (active).
`O=C(NC1CCCC1)C1CC(c2ccc(F)cc2)=NO1` (stereo unspecified): the AC50 was 15.8 µM (active).
On the same count and under the same terms, the value for `CN(C)c1nc(-c2cccnc2)nc2ccccc12` was 0.126 µM (active); that for `CC(C)(Oc1ccc(Cl)cc1)C(=O)Nc1cccnc1` was 2 µM (active).
In the case of `CCC1(C)Nc2ccccc2C(=O)N1O` (stereo unspecified), the “activity, negative = inhibition” value is -28.5%.
Same read-out and setting: the value for `Cc1cc2ccccc2c(=O)n1CC(=O)NCC(=O)N1CCCC1` was -2.57%.
Turning to `COc1ccc(-c2nnc3n2N=C(C)CS3)cc1`, the concentration at half-maximal activity (AC50) was 1.41 µM (active).
For `O=S(=O)(O)c1cc(O)c2c(N=Cc3ccccc3O)cc(S(=O)(=O)O)cc2c1`, the activity, negative = inhibition is -23.7% [at 2.29 µM].
As to `CN(C)c1ccc(-c2cncnc2-n2ccnc2)cc1`, the AC50 was 2.51 µM (active).
Consider `O=C(CSc1ncccn1)Nc1ccc(S(=O)(=O)N2CCCCC2)cc1`, for which the “activity, negative = inhibition” value is -4.34%.
Take `COc1cccc(Nc2ncc3nc(C)c(=O)n(CCc4ccccc4)c3n2)c1`: the half-maximal activity concentration (AC50) is 5.01 µM (active).
As to `Cc1ccccc1N1CCN(C(=O)c2ccccc2NC(=O)/C=C\C(=O)O)CC1`, the “activity, negative = inhibition” value was 0.682%.
Still for that read-out and setting: the value for `COCCNc1cc(-c2ccccc2CN(C)C)ncn1` was -16.8%.
As to `CC(C)Nc1nc(Oc2ccc(Cl)cc2)cc(C(F)(F)F)n1`, the AC50 is 2 µM (active).

The values are drawn from PubChem BioAssay AID1851 (National Center for Advancing Translational Sciences (NCATS), 2009).
